PubChem BioAssay (Tox21)
Results filed as inconclusive are left out. Where a call stands in place of a potency, no number is given. Activity calls are given as the source filed them. The call rests on the fitted dose curve; in most records, active means well fitted inhibition curve with a large enough effect in the repeat runs; inconclusive means weak or mixed curves; inactive means flat fitted curve, though single readings scatter.

Each compound was assayed against Luciferin 4-monooxygenase (Photinus pyralis) (UniProt P08659) (assay: qHTS assay to identify small molecule inhibitors of firefly luciferase (AID 1224835; further: nearly all actives have a fitted effect of over 25% in size)). Details: purified P. pyralis luciferase, luminescence inhibition; series mostly up to 115 µM.
Luciferin 4-monooxygenase (Photinus pyralis), sequence (P08659 whole entry, looked up): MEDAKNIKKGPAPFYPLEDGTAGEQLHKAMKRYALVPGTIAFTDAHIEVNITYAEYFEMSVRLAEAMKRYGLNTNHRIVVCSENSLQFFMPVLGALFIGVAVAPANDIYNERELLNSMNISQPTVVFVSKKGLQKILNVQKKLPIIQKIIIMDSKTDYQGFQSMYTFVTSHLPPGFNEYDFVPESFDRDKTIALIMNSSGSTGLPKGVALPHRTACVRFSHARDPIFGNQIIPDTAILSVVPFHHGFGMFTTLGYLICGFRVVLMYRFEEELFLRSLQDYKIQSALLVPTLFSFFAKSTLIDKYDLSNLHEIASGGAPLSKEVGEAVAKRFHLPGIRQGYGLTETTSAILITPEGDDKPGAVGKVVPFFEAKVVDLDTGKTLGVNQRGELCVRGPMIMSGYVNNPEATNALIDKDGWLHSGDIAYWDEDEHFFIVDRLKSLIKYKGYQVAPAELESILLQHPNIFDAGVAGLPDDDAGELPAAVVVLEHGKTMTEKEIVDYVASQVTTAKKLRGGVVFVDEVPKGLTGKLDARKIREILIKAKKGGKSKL
Description: U.S. Tox21 Program National Center for Advancing Translational Sciences [NCATS] NIH Chemical Genomics Center [NCGC] U.S. Environmental Protection Agency [EPA] National Institutes of Environmental Health Sciences [NIEHS] National Toxicology Program [NTP] U.S. Food and Drug Administration [FDA] Tox21 Assay Overview: Firefly (Photinus pyralis) luciferase is one of the most commonly used transcriptional reporters. Firefly luciferase reporter-gene assays are generally considered one of the most sensitive assay types (Wood, 1995; Wood, 1998). However, it was initially observed, in 1991, by Thompson et al., that compounds that resemble the substrates of firefly luciferase (FLuc) can act as competitive inhibitors of the enzyme, and that these compounds, upon interaction with luciferase in the cell, can actually stabilize the protein and increase its half-life. Previous profiling work by other groups to determine the prevalence of compounds that affect FLuc enzymatic activity (PubChem AID 411) identified that ~3% of the MLSMR library (then at ~72K) inhibited FLuc. […] Thus the Tox21 10K library is profiled for activity against FLuc using a biochemical assay of purified FLuc and KM concentrations of FLuc substrates (D-luciferin and ATP).
These assay plates were then treated with 23nL of compound or DMSO using a Kalypsys pin tool, which allows for delivery of a 6-point interplate titration of each compound to the assay plate (quantitative HTS.) 1 uL of firefly luciferase mix (containing 50 mM Tris acetate, pH 7.6, 0.04 uM P. pyralis luciferase, 0.01% Tween, 0.05% BSA and dH2O) was then delivered by FRD to each well. Luciferase activity was then measured using a ViewLux CCD imager.
With `CCOC(=O)CBr` the Potency was “inactive”.
In the case of `Cl/C=C\C[N+]12CN3CN(CN(C3)C1)C2`, the Potency is reported as “inactive”.
`c1ccoc1` was tested, and the Potency was “inactive”.
`COc1nn(C(=O)NS(=O)(=O)c2ccccc2OC(F)(F)F)c(=O)n1C` was tested, and the Potency was “inactive”.
`O=C(CBr)Nc1ccc(Cl)cc1C(=O)c1ccccc1F` was tested, and the Potency was “inactive”.
In the case of `CC(=O)C(C)(C)C`, the Potency is reported as “inactive”.
In the case of `O=[Se]=O`, the Potency is reported as “inactive”.
For `Cc1ccc(-c2c(Cl)nc(C#N)n2S(=O)(=O)N(C)C)cc1`, the Potency was 35.6 µM (active).
`CCOP(=O)(OCC)Oc1ccc([N+](=O)[O-])cc1` was tested, and the Potency was “inactive”.
For `CCCCOC(=O)c1ccccc1C(=O)OCc1ccccc1`, the Potency was “inactive”.
With `N#CCc1ccccc1` the Potency was “inactive”.
For `O=C(NC(=O)c1c(F)cccc1F)Nc1ccc(OC(F)(F)C(F)OC(F)(F)F)c(Cl)c1` (stereo not given), the Potency was “inactive”.
With `O=C(O)c1ccccc1C(=O)Nc1cccc2ccccc12` the Potency was “inactive”.
In the case of `O=S1(=O)OC(c2cc(Br)c(O)c(Br)c2)(c2cc(Br)c(O)c(Br)c2)c2ccccc21`, the Potency is reported as 10.3 µM (active).
For `CCCCCCC#N`, the Potency was “inactive”.
`S=C=NCc1ccccc1` was tested, and the Potency was “inactive”.
For `CCCC(=O)Cl`, the Potency was “inactive”.
In the case of `O=C(O)C(F)(F)C(F)(F)C(F)(F)C(F)(F)C(F)(F)C(F)(F)C(F)(F)C(F)(F)C(F)(F)C(F)(F)F`, the Potency is reported as “inactive”.
With `CCOP(=S)(OCC)SCSCC` the Potency was “inactive”.
With `Clc1cc(C(Cl)(Cl)Cl)cnc1Cl` the Potency was “inactive”.
For `CCOC(=O)COc1cc(-c2nn(C)c(OC(F)F)c2Cl)c(F)cc1Cl`, the Potency was “inactive”.
In the case of `O=NN1CCNCC1`, the Potency is reported as “inactive”.
With `COP(=O)(OC)O/C(=C/Cl)c1cc(Cl)c(Cl)cc1Cl` the Potency was “inactive”.
In the case of `ClCC(Br)CBr` (stereo not given), the Potency is reported as “inactive”.
With `Sc1ccccc1Cl` the Potency was “inactive”.
With `CCC(COC(=O)c1cc(OC)c(OC)c(OC)c1)(c1ccccc1)N(C)C` (stereo not given) the Potency was “inactive”.
`CN1C[C@H](CNC(=O)OCc2ccccc2)C[C@@H]2c3cccc4c3c(cn4C)C[C@H]21` was tested, and the Potency was “inactive”.
With `O=NN1CCCCCC1` the Potency was “inactive”.
In the case of `N#CCC#N`, the Potency is reported as “inactive”.
With `c1ccc(C2CC2)c(OCC2=NCCN2)c1` the Potency was “inactive”.
For `COC(=O)C(Br)CBr` (stereo not given), the Potency was “inactive”.
With `O=C1CN=C(c2ccccc2)c2cc(Cl)ccc2N1CC1CC1` the Potency was “inactive”.
With `CC(c1ccc(O)cc1)(c1ccc(O)cc1)c1ccc(O)cc1` the Potency was “inactive”.
In the case of `COc1nn(CSP(=S)(OC)OC)c(=O)s1`, the Potency is reported as 35.6 µM (active).
In the case of `O=S1OC[C@@H]2[C@H](CO1)[C@]1(Cl)C(Cl)=C(Cl)[C@@]2(Cl)C1(Cl)Cl` (stereo not given in full), the Potency is reported as “inactive”.
In the case of `C=CCOC(C)=O`, the Potency is reported as “inactive”.
With `IC(I)=C(I)I` the Potency was “inactive”.
For `CCOP(=O)(OCC)SCCSCC`, the Potency was “inactive”.
In the case of `O=C(N[C@H](c1ccccc1)[C@@H]1CN2CCC1CC2)c1c(Cl)ccc(C(F)(F)F)c1Cl`, the Potency is reported as “inactive”.
With `CCOS(C)(=O)=O` the Potency was “inactive”.
